Assay outcomes (PubChem)
Cruzain Triton – blocks cruzain activity in presence of Triton detergent; P25779; AID 1478; Potency, µM, hits mostly inhibitors; purified cruzain, Z-FR-AMC fluorescence, 0.01% Triton; hit rate 0.43% among 200,000; also: nearly all actives have a fitted effect of over 40% in size
Target sequence (P25779 123-467 limits assumed): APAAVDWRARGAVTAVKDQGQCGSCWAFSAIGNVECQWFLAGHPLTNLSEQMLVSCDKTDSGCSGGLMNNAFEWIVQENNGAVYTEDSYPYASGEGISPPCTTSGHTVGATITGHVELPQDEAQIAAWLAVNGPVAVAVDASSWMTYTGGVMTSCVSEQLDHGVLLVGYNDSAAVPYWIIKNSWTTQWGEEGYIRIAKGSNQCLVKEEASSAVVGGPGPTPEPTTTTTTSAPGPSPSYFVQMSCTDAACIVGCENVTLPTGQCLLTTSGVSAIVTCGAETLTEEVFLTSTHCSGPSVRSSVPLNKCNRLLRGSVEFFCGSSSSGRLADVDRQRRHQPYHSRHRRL
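Cruzain (1.5 nM) preincubated 15 min at RT with compound in 100 mM sodium acetate pH 5.5, 5 mM DTT, 0.01% Triton X-100. Reaction started with 2 uM Z-FR-AMC; AMC fluorescence (ex 360/em 450 nm) change over 60 s gave rate.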
Cruzain inh noDet – blocks cruzain activity in detergent-free assay; P25779; purified cruzain, Z-FR-AMC fluorescence, no detergent; Potency, µM, actives largely listed as inhibitors; hit rate 2.3% among 200,000; AID 1476; also: nearly all actives have a fitted effect of over 40% in size
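Purified cruzain at 1.5 nM, pre-incubated 15 min with compound at room temperature in 100 mM sodium acetate pH 5.5, 5 mM DTT, 0.00005% Triton X-100. Reaction started with 2 uM Z-FR-AMC; AMC fluorescence increase over 60 s gives rate.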
Numbers stand for hits; . = inactive; ? = inconclusive; ! = not confirmed by another sample. A selection: hits, their analogues and other compounds. The true share with any hit is near 2.5%. Calls follow the shape of the dose curve; as a rule, active = well fitted curve in the direction sought with a large enough effect; inconclusive = small, poorly fitted or top-dose-only effect, or another doubt; inactive = no such curve, though single readings can be large; an effect the other way counts as inactive or inconclusive.

SMILES	Cruzain Triton	Cruzain inh noDet
N#Cc1c(C(F)(F)F)cc(-c2cccs2)nc1SCC(=O)Nc1cccc(C(F)(F)F)c1	.	.
Cc1ccc(-c2nc(NC(=O)CSc3cc(C)c4ccccc4n3)ns2)cc1	.	?
COc1ccc(Cn2cc(S(=O)(=O)c3ccc(Cl)cc3)c(=O)c3cc4c(cc32)OCO4)cc1	.	?
CC(=O)Oc1ccc(C(=O)[C@H]2[C@H]3C(=O)N(c4ccccc4)C(=O)[C@H]3[C@@H]3C=CC=NN32)cc1	.	.
Clc1ccc(/C=C/c2nc3ccccc3[nH]2)c(Cl)c1	.	?
Cc1nn(-c2nc3ccccc3s2)c(N)c1Sc1ccc(F)cc1	.	12.6µM
CC(C)c1ccc(NC(=O)COC(=O)[C@H](CCC(N)=O)NC(=O)c2ccc(F)cc2)cc1	?	.
CC(C)c1ccc(NC(=O)C2CCCN(S(=O)(=O)c3ccc4[nH]c(=O)oc4c3)C2)cc1 (centres undefined)	.	.
CCOc1ccc(Br)cc1S(=O)(=O)Nc1ccc(NC(=O)c2ccccc2C)cc1	.	?
CCc1ccc(NC(=O)N(Cc2c[nH]c3ccccc23)C2CCCCCC2)cc1	.	?
COc1cc(NC(=S)NC(=O)c2cc(C)cc(C)c2)ccc1NC(=O)c1cccs1	.	15.8µM
O=c1oc2cc(OCc3ccc(C(F)(F)F)cc3)ccc2cc1-c1ccccn1	.	.
COc1cccc(/C=C/c2nc(C#N)c(N3CCC(C(N)=O)CC3)o2)c1	28.2µM	?
COc1ccc(-c2nc3ccccc3s2)cc1NC(=O)c1ccccc1OC	.	.
COc1ccc(C(C)=O)cc1CSc1nc2ccccc2c(=O)n1-c1ccccc1C	.	?
Cc1ccc(-n2c(=O)c3oc4ccccc4c3n(Cc3ccccc3F)c2=O)cc1C	.	.
O=C(COc1ccccc1)Nc1ccc2c(c1)Cc1cc(NC(=O)COc3ccccc3)ccc1-2	.	2.5µM
Cc1ccc(C(=O)NCC(=O)OCC(=O)c2cc(C)n(Cc3ccco3)c2C)cc1	.	.
COc1cccc(-c2cncnc2NCc2cccc(C)c2)c1	.	.
Cc1ccc(N2C(=O)CS(=O)(=O)C23C(=O)N(Cc2ccccc2C)c2ccccc23)cc1Cl (centres undefined)	.	2µM
O=C(CCc1ccccc1)NC1CC(=O)N(c2ccccc2)C1 (centres undefined)	.	.
Cc1ccc(NC(=O)c2ccc(OC(=O)c3cc4ccccc4o3)cc2)cc1	.	7.94µM
CCOC(=O)Cc1ccc(NC(=O)Nc2nnc(N3CCCCC3C)s2)cc1 (centres undefined)	.	?
CC(C)Cn1c(=O)c2ccccc2n2c(CCC(=O)N3CCN(c4ccccc4)CC3)nnc12	.	.
C=C(C)CSc1nc2sc3c(c2c(=O)n1-c1ccccc1)CC(C(C)C)OC3 (centres undefined)	.	.
SMILES	Cruzain Triton	Cruzain inh noDet
O=C(Nc1nnc(CC2=CCCCC2)s1)c1cccs1	.	.
CCOc1ccccc1-c1nc(-c2ccc(NC(=O)Cc3ccc(OC)cc3)cc2)no1	.	7.9µM
Cc1ccc(CN2CCSc3ccc(C(=O)N4CCN(c5ccc(Cl)cc5)CC4)cc32)cc1	.	?
COC(=O)Cn1c(=NC(=O)c2ccc([N+](=O)[O-])s2)sc2cc(Br)ccc21	.	10µM
CCc1ccc(NC(=O)CSc2nc(-c3ccccc3)no2)cc1	.	.
Cc1ccc(C)c(NC(=S)NC(NC(=O)Cc2cccc3ccccc23)C(Cl)(Cl)Cl)c1 (centres undefined)	.	7.9µM
COc1ccc(-n2c(SCC(=O)Nc3ccc4c(c3)OCO4)nc3c([nH]c4ccccc43)c2=O)cc1	.	.
O=C(Nc1ccc(F)cc1)Nc1ccc(N2CCCC2)c(S(=O)(=O)Nc2ccccc2Cl)c1	.	3.2µM
CCOC(=O)c1c(NC(=O)/C=C/c2ccc3c(c2)OCO3)sc(C)c1C	.	.
CCOc1cc(/C=C(/C#N)C(=O)Nc2ccc(O)cc2)cc(Br)c1O	.	.
COc1ccc(Br)cc1/C=N/NC(=O)c1ccc(COc2ccc3c(c2)CCC3)o1	.	.
O=C(Nc1cccc(NC(=O)c2ccccc2Cl)c1)c1cccc(Br)c1	.	7.94µM
CCOc1ccc(CCNC(=O)C2CCCN(S(=O)(=O)N(C)c3ccc(F)cc3)C2)cc1 (centres undefined)	.	.
COc1ccccc1NS(=O)(=O)c1cc(NC(=O)c2cccs2)ccc1N1CCCC1	.	?
COc1ccc(OC)c(NC(=O)C(=O)N/N=C/c2ccccc2[N+](=O)[O-])c1	.	.
O=C(Cn1c(C(=O)N2CCc3ccccc3C2)cc2sccc21)c1ccccc1	.	25µM
Cc1oc(-c2ccccc2)nc1C(=O)Nc1nccs1	.	.
CCOC(=O)c1ccccc1NC(=O)c1sc2ccccc2c1Cl	.	.
O=C(CCC1CCCC1)N1CCc2c([nH]c3ccccc23)C1c1ccc(Cl)cc1 (centres undefined)	.	7.9µM
CCCCC(C=O)CC (centres undefined)	.	.
Cc1nn(-c2ccccc2)c(Cl)c1/C=C1/C(=N)N2N=C(C(C)C)SC2=NC1=O	.	?
Nc1ccc(F)cc1F	.	.
Cc1ccc(NC(=O)c2ccc(OC(=O)c3ccco3)cc2)cc1	.	.
CCOc1ccc(NC(=O)Cn2c(=O)oc3cc(S(=O)(=O)N4CCC(C)CC4)ccc32)cc1	.	.
CCN(c1cccc(C)c1)S(=O)(=O)c1nnc(NC(=O)c2ccccc2Cl)s1	.	.
SMILES	Cruzain Triton	Cruzain inh noDet
CC(=O)CSc1nc(-c2ccccc2)[nH]c1S(=O)(=O)c1ccc(C)cc1	.	.
CC(C)c1ccc(N2C(=O)CC(Sc3ncn[nH]3)C2=O)cc1 (centres undefined)	.	3.98µM
O=C(NC(=S)Nc1nc(-c2ccccc2)cs1)c1cccs1	.	?
COc1ccc(OC/C(O)=C(\C#N)c2nc3ccccc3[nH]2)cc1	.	25.1µM
Cc1sc2nc(CN3CCCCC3)nc(Cl)c2c1C	.	.
Fc1cccc(Cl)c1/C=N\N=C1c2ccccc2-c2ccccc21	.	.
COCCNc1oc(-c2ccc(F)cc2)nc1C#N	.	.
Cc1ccccc1NC(=O)COC(=O)CNC(=O)c1sc2ccccc2c1Cl	7.94µM	3.16µM
O=C(Nc1nc(-c2cccs2)cs1)c1cc2ccccc2oc1=O	.	.
CCC(=O)Nc1ccc(-c2csc(NNC(C)=O)n2)cc1	.	.
Cc1nc(N/N=C/c2ccccc2)nc(N(C)c2ccccc2)c1[N+](=O)[O-]	.	15.8µM
Cc1nn(-c2ccccc2)c(OC(=O)C(C)C)c1Sc1ccc(Cl)cc1	.	.
COC(=O)c1sccc1NC(=O)c1cc(-c2cccc(C)c2)nc2ccccc12	.	10µM
Cc1ccc2cc(CN(Cc3ccc4c(c3)OCO4)Cc3nnnn3Cc3ccco3)c(=O)[nH]c2c1C	.	32µM
Cc1ccc(N2C(=O)CS(=O)(=O)C23C(=O)N(Cc2cccc(F)c2)c2ccccc23)cc1Cl (centres undefined)	.	2µM
C=CCn1c(=N)c(C#N)cc2c(=O)n3ccccc3nc21	28.2µM	?
Cc1cccc2cc(C#N)c(NCCNC(=S)NCCCN3CCOCC3)nc12	.	.
COC(=O)c1ccc(CSc2nc3c([nH]c4ccccc43)c(=O)n2-c2cccc(OC)c2)o1	.	25µM
O=C(CCCCCn1c(=O)[nH]c2ccccc2c1=O)N1CCN(c2ccc(Cl)cc2)CC1	.	.
CCOc1ccc(OCC)c(Nc2nc3ccc(Cl)cc3n3cnnc23)c1	.	.
COc1ccc(N=C2SC(CC(=O)Nc3ccc(OC)cc3OC)C(=O)N2C)cc1 (centres undefined)	.	?
FC(F)(F)c1ccc(Cl)c(N/N=C/c2ccc(N3CCOCC3)s2)c1	.	10µM
